# Measured values reported in PubChem BioAssay AID1259240 (Keith Lab, Institute of Cancer Science, University of …, 2017).
# Unmarked numbers belong to inactive results. Active and inactive are the calls of the source. No stated cut-off is given here; in the data, active means fold change mostly below about -2 (no sharp cut-off); inactive means mostly above about -1.8.
# Test: TERT promoter activity modulators, primary screen, cell-based, luciferase reporter, human (AID 1259240)
# Details: A2780 TERT promoter luciferase reporter, 16 h; at 20 µM, fold versus average of vehicle-only wells
SMILES,fold change,outcome
CCCCNc1c(N2CCN(C(=O)OCC)CC2)c(=O)c1=O,1.31,–
CCOC(=O)c1nnn(-c2nonc2N)c1CNc1ccc(F)cc1,1.3,–
CCOC(=O)C1CCCN(c2c(NCCN(C)C)c(=O)c2=O)C1 (stereo not given),1.36,–
COC(=O)c1ccc(C(=O)OC)c(NC2=NS(=O)(=O)c3ccccc32)c1,1.16,–
CC(C)C(NS(=O)(=O)c1cccc2nsnc12)C(=O)N1CCCCCC1 (stereo not given),1.11,–
Cc1cc(C(=O)Nc2ccc(F)cc2F)on1,1.55,–
O=C1Nc2ccccc2/C1=C\c1cn(Cc2ccccc2F)c2ccccc12,-1.04,–
Cc1nc2cc(-c3ccc(Cl)cc3)nn2c(C)c1CCC(=O)O,-16.5 (active),–
COc1cccc(-c2cc(N)n(S(=O)(=O)c3cccc4nsnc34)n2)c1,1.15,–
CCCOc1ccc(Cc2nn3c(=O)/c(=C\c4cccc(OC(C)=O)c4)sc3nc2=O)cc1,-1.43,–
Cn1c(=O)oc2cc(S(=O)(=O)N3CCC(C(=O)Nc4nccs4)CC3)ccc21,1.31,–
O=C(Cn1c(=O)n(Cc2ccco2)c(=O)c2ccccc21)Nc1ccc(Cl)cc1Cl,-1.13,–
Cn1c(=O)oc2cc(S(=O)(=O)N3CCC(C(=O)NCC4COc5ccccc5O4)CC3)ccc21 (stereo not given),-1.13,–
CC1CCOC2(O1)C(=O)N(CN1CCN(c3cccc(Cl)c3)CC1)c1ccccc12 (stereo not given),-1.15,–
O=C(Nc1cccc(F)c1)C1CCCN(S(=O)(=O)c2cnc[nH]2)C1 (stereo not given),1.26,–
CSc1ccc(CCNc2ccc3nnc(-c4ccccc4)n3n2)cc1,1.07,–
Cc1[nH]nc2c1C(c1cccs1)NC2=O (stereo not given),-1.17,–
CN(CC(=O)NC1CCCc2ccccc21)S(=O)(=O)c1ccc2c(c1)CCC(=O)N2 (stereo not given),1.18,–
CCOC(=O)C1CCN(c2cc(C)c(C#N)c3nc4ccccc4n23)CC1,-2.16 (active),–
CC1CC(C)CN(C(=O)Cn2c(=O)oc3cc(S(=O)(=O)NC4CCCC4)ccc32)C1 (stereo not given),1.02,–

SMILES,fold change,outcome
COc1ccc(-c2noc(-c3cc(OC)c(OC)cc3OC)n2)cc1,1.46,–
CCOc1cc2c(cc1OCC)C(c1cc(OC)c(OC)c(OC)c1)CC(=O)N2 (stereo not given),-1.02,–
Fc1ccc(Br)cc1C1C=C(c2cccnc2)Nc2ncnn21 (stereo not given),–,inactive
O=C(NC1CCCCC1)C(=O)c1c(-c2ccccc2)cc2ccccn12,1.24,–
CC(C)n1cnc2cc(NCc3ccccn3)ccc21,-1.44,–
Nc1ncnc2c1nc1n2CC(O)CS1 (stereo not given),-1.44,–
Cc1cccc(-c2nc3s/c(=C4\C(=O)N(C)c5ccccc54)c(=O)n3n2)c1,-1.34,–
CCOC(=O)c1c(NC(=O)Nc2ccc(F)cc2)sc2c1CCN(C(=O)OCC)C2,-1.41,–
CS(=O)(=O)Nc1ccc(Cl)c2cccnc12,-2.8 (active),–
COc1cc(-c2nc3cnccn3c2NC2CCCCC2)ccc1O,–,inactive
O=C(CCSc1nc(-c2ccc3c(c2)OCO3)cc(C(F)(F)F)n1)N1CCCCC1,-1.15,–
CC(C)C(NS(=O)(=O)c1cccc2nsnc12)C(=O)NC1CCCCC1C (stereo not given),-1.42,–
COc1cc(OC)cc(-c2cc(N)n(S(=O)(=O)Cc3ccccc3)n2)c1,1.16,–
O=C1c2cccnc2C(=O)N1Cc1ccccc1,1.84,–
CCOc1ccc(-n2c(O)cnc2Nc2nc(C)cc(C)n2)cc1,-1.65,–
O=c1/c(=C/c2cn(-c3ccccc3)nc2-c2ccccc2)sc2nc(-c3ccco3)nn12,1.18,–
O=C1Nc2ccccc2/C1=C\c1cn(CC(=O)N2CCCC2)c2ccccc12,1.66,–
Cc1noc(C(=O)Nc2cccnc2Cl)c1Cl,1.48,–
O=c1oc2cc(O)ccc2cc1S(=O)(=O)c1ccccc1,-1.16,–
COc1ccc(Nc2c(-c3ccc(N4CCOCC4)cc3)nc3ncccn23)cc1OC,-1.26,–
